Shown is part of a subset that was picked to be rich in hits.
DT40 TDP1 CPT – DT40-hTDP1 cell growth loss with CPT; chicken DT40 Tdp1-/-;hTDP1 cells + 20 nM CPT, ATP luminescence, 48 h; Potency, µM (doses to about 46.2 µM), inactives show at the top dose activity change, negative = growth inhibition, hits mostly inhibitors; AID 686979; 12% of 420,000 active; also: potency is read from the fitted curve at half-maximal effect; nearly all actives have a fitted effect of over 55% in size
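Cell growth measured by CellTiter-Glo luminescence after a minimum 48 h, 37 C compound exposure with 20 nM CPT in Tdp1-knockout DT40 cells stably expressing hTDP1, seeded 400/well; qHTS titration format.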
IL1B secr inh – blocks inflammasome-driven IL-1 beta release. THP-1 LPS/ATP IL-1B secretion, AlphaLISA, 16 h; active compounds read low. activity change, % at 57.5 µM. 4.7% of 360,000 active. AID 743279; in the data active = activity change below about -50%; inconclusive = mostly about -30% to -49%
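Secreted IL-1B measured by AlphaLISA bead assay after 16 h compound exposure of THP-1 cells; compounds (final up to 57.5 uM) added 1 h before LPS (250 ng/mL) and ATP (1.25 mM) stimulation; lower signal means less secretion.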
HT1080 IDH1KD tx – toxicity to HT-1080 IDH1 knockdown cells (counter line). 2% of 360,000 active. HT-1080 IDH1 knockdown viability, ATP luminescence, 48 h. Potency, µM (series often up to 46.1 µM), for the others: at the top dose activity, negative = toxicity, hits mostly cytotoxic;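 also: potency is read from the fitted curve at half-maximal effect; 0% = DMSO wells and -100% = cell-free medium wells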
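Knockdown cells (IDH1KD HT-1080) received compounds 2 h after plating at 750 cells/well and were kept 48 h at 37 °C in 5% FBS RPMI. A CellTiter-Glo luminescence read gave % activity for curve fitting.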
HT1080NT lethal – kills 2HG-producing HT-1080-NT fibrosarcoma cells; HT-1080-NT fibrosarcoma viability, CellTiter-Glo ATP luminescence, 48 h; Potency, µM (top dose mostly 46.1 µM), inactives show top-dose activity, negative = less viability, most hits filed as cytotoxic; 1.6% of 360,000 active;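 also: NT is the 2HG producing partner of a matched IDH1 knockdown line; potency is read from the fitted curve at half-maximal effect; 0% = DMSO-treated cells and -100% = media-only wells without cells; nearly all actives have a fitted effect of over 55% in size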
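Read-out is CellTiter-Glo luminescence after 10 minutes at room temperature, following 48 hours' compound treatment of HT-1080-NT cells (750 cells/well, RPMI, 5% FBS, 37 degrees C).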
12-LOX inh – ALOX12 (human) lipoxygenase inhibition | purified 12hLO, xylenol orange hydroperoxide absorbance | P18054 | 1.1% of 580,000 active | Potency, µM (doses to about 108 µM), for inactives: at the top dose activity change, negative = inhibition, hits mostly inhibitors; also: potency is read from the fitted curve at half-maximal effect
Target sequence (P18054 whole entry, looked up): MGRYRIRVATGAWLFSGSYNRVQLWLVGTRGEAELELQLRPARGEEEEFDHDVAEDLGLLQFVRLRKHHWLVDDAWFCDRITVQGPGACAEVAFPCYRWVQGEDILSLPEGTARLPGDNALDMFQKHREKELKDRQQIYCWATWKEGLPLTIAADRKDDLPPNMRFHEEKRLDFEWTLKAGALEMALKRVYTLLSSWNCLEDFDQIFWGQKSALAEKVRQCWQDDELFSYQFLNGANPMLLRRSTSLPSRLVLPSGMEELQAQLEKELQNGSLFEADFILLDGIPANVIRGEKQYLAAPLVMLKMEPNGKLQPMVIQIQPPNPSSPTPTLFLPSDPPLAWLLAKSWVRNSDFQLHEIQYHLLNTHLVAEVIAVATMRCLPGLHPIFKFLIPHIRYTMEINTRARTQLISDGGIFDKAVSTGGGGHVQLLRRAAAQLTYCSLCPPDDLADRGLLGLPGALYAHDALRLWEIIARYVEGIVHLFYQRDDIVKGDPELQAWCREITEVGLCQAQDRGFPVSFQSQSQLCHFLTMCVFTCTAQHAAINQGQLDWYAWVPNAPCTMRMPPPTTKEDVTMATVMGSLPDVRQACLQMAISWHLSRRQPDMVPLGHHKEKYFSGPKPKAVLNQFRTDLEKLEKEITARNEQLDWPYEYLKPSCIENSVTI
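Purified human 12hLO at 150 nM in 25 mM Hepes, 0.01% Triton X-100, pH 7.0, preincubated 15 min at room temperature with compound. Reaction started with 40 uM arachidonic acid, 30 min at room temperature. Hydroperoxide measured by Fe-xylenol orange, 573/405 nm absorbance ratio.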
TDP1 cell noCPT – qHTS for Inhibitors of human tyrosyl-DNA phosphodiesterase 1 (TDP1): qHTS in cells in absence of CPT. Potency, µM (series often up to 46.2 µM), for the others: at the top dose activity change, negative = growth inhibition, most hits filed as inhibitors. 15% of 420,000 active. DT40 Tdp1-/- hTDP1 cells, no CPT, ATP luminescence, 48 h; also: potency is read from the fitted curve at half-maximal effect; nearly all actives have a fitted effect of over 55% in size
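DT40 Tdp1-/-;hTDP1 cells, no CPT (DMSO vehicle only), 400 cells/well; compounds pin-transferred; ≥48 hr, 37 °C; CellTiter-Glo 30 min RT dark, luminescence read.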
* hit, by the source's call; ? = inconclusive; · = not tested or not shown; [ ] = remark or other dose. Unless noted, calls follow the shape of the dose curve; as a rule, active = well fitted curve in the direction sought with a large enough effect; inconclusive = small, poorly fitted or top-dose-only effect, or another doubt; inactive = no such curve, though single readings can be large; an effect the other way counts as inactive or inconclusive. Unless noted, % is scaled to controls: 0 for no effect and ±100 for the full control effect.

SMILES	DT40 TDP1 CPT	IL1B secr inh	HT1080 IDH1KD tx	HT1080NT lethal	12-LOX inh	TDP1 cell noCPT
COc1ccccc1Cn1c(CNS(=O)(=O)c2c(C)cc(C)cc2C)nc2cccnc21	16µM*	·	·	·	-9%	16µM*
COc1ccc(C(=O)C=CNNC(=O)c2ccc(Cl)cc2)cc1	3.3µM*	148	?	-28%	?	?
CC(=O)N(c1nc(COc2ccccc2C(N)=O)cs1)c1ccc(C)cc1C	·	·	·	·	-1%	·
COc1ccc(N2CC(C(=O)N3CCC(C(=O)NCc4cccc(Cl)c4)C3)NC2=O)cc1 (stereo not drawn)	·	·	·	·	50%	·
Cc1ccc(NC(=O)C2(c3cccs3)CCOCC2)cc1Cl	26µM*	·	·	·	0%	?
CCn1nc(C(=O)Nc2ccc(Cl)c(S(=O)(=O)N3CCOCC3)c2)c2ccccc2c1=O	?	16	-4%	-8%	25%	16µM*
CCOC1CCN(C(=O)c2cc(-c3ccncc3)nc3ccccc23)CC1	·	·	·	·	10%	·
N#CC1(NC(=O)CSc2c(Cl)cccc2Cl)CCCCC1	·	·	·	·	14µM*	·
CCc1ccc(C2c3[nH]c4ccccc4c3CCN2C(=O)c2ccc(=O)n(C)n2)cc1 (stereo not drawn)	?	30	?	-29%	0%	?
Cn1cnc2c1c(=O)n(CC(=O)Nc1ccc(S(=O)(=O)N3CCCCCC3)cc1)c(=O)n2C	·	·	·	·	9%	·
CCCN(CC1CCOC1)C(=O)c1ccc(F)c(Cl)c1 (stereo not drawn)	·	·	·	·	12%	·
N#Cc1cc(-c2ccccc2)cnc1Sc1ccccc1	-20%	-18	4%	13%	1%	0%
Cc1cccc(Nc2cc(C)nc3ccccc23)c1	-1%	-91*	-17%	-2%	-66%	?
COc1ccc(C(=O)NNC(=S)NC(=O)c2ccc(OC)cc2)cc1	16µM*	66	?	?	?	?
Cn1cnc2nc(Cl)nc(Cl)c21	1.6µM*	-93*	?	?	?	1.2µM*
COc1cccc(/C=N/Nc2ccccc2C(=O)O)c1O	-8%	-2	0%	-2%	?	-1%
COc1ccccc1CNS(=O)(=O)c1ccc(F)cc1Br	·	·	·	·	0%	·
Cc1cc(C)c(Nc2nc3ccccc3n3c(C)nnc23)c(C)c1	15µM*	·	·	·	-26%	13µM*
COC(=O)c1ccc(COc2ccc3c(=O)c(-c4ccc(OC)cc4)c(C)oc3c2)cc1	·	·	·	·	1%	·
COc1ccc(C(CCNCc2ccc(N(C)C)cc2)C(C)C)cc1 (stereo not drawn)	7.3µM*	-100*	?	18µM*	?	7.3µM*
CCOC(=O)C1CCN(Cc2cccc(Oc3ccc(Cl)cc3)c2)CC1	?	0	-4%	-5%	1.4µM*	-25%
Cc1ccc(/C=C2\SC(=S)N(CCCC(=O)Nc3cccnc3)C2=O)cc1	?	?	9%	5%	·	?
COc1ccc(-c2noc(C3CCCN(C(=O)c4ccccc4)C3)n2)cc1 (stereo not drawn)	?	-17	-23%	?	12%	?
C=CCOC(=O)Oc1ccc2c(=O)c(Oc3ccc(CC)cc3)c(C(F)(F)F)oc2c1	·	·	·	·	0%	·
Cc1cccc(NC(=S)N(CCN2CCOCC2)Cc2cc3cc4c(cc3[nH]c2=O)OCCO4)c1	?	-28	-12%	-5%	-4%	16µM*
SMILES	DT40 TDP1 CPT	IL1B secr inh	HT1080 IDH1KD tx	HT1080NT lethal	12-LOX inh	TDP1 cell noCPT
O=C1C(Cl)=C(NC(=O)c2ccccc2)C(=O)C(Cl)=C1NC(=O)c1ccccc1	1.3µM*	-99*	8.2µM*	10µM*	?	2.6µM*
Cc1nc(NC(C)c2ccccc2)c2c3c(sc2n1)CCC3 (stereo not drawn)	16µM*	-1	-2%	-1%	·	16µM*
CC(C)N1CCc2c(sc(NC(=O)c3ccc([N+](=O)[O-])o3)c2C(N)=O)C1	·	·	·	·	-16%	·
CC(C)c1ccc(NC(=S)N2CCN(Cc3ccccc3)CC2)cc1	?	0	-2%	-1%	-5%	26µM*
CCc1nnc(NC(=O)c2cc(-c3ccccc3OC)on2)s1	·	·	·	·	-21%	·
O=C(CSc1nc2nc[nH]c2c(=O)[nH]1)c1ccccc1	·	·	·	·	2%	·
CCCc1nc2sc3c(SCC(=O)NCc4ccco4)ncnc3c2c2c1CCC2	?	-6	-3%	-7%	21%	18µM*
CC(C)CNC(=O)c1cccc2c(-c3cccc(C(N)=O)c3)coc12	23µM*	-19	-26%	-3%	-13%	?
CCc1ccccc1NC(=O)CNC(=O)c1cc(C2CC2)nc2c1cnn2C(C)C	?	-15	0%	12%	6%	?
F[C@@H]1CN(Cc2cccnc2)C[C@@H]1OCc1nc2ccc(C(F)(F)F)cc2[nH]1	·	·	·	·	11%[176 µM]	·
COc1ccccc1NC(=O)Cn1nc(-c2ccncc2)nc1SCC(=O)NC1CCCC1	13µM*	17	-15%	-27%	101%	15µM*
O=C(NC(=S)Nc1cccc2[nH]ncc12)c1ccccc1	-2%	10	?	?	-6%	-16%
CC(=O)N1CCc2cc(S(=O)(=O)N3CCc4ccccc43)ccc21	13µM*	7	-18%	0%	-1%	?
CCc1nc(NCc2ccccn2)c2oc3ccccc3c2n1	15µM*	-68*	-12%	-22%	?	15µM*
Cc1ccc(-c2csc3ncnc(-n4nnc5ccccc54)c23)cc1C	21µM*	0	3%	-3%	-10%	?
CCOC(=O)c1cnc2c(C)cc(C)cc2c1NCCc1ccc(OC)c(OC)c1	21µM*	·	·	·	1%	23µM*
CN(Cc1ccco1)C(=O)c1ccc(S(C)(=O)=O)cc1	·	·	·	·	36%	·
Nc1cc(N)nc(SCC(=O)c2ccc3c(c2)NC(=O)CO3)n1	-1%	-1	0%	-6%	-4%	-15%
COc1ccccc1NC(=O)COC(=O)COc1cccc2c1OC(C)(C)C2	-11%	1	12%	12%	-17%	-14%

Screening data deposited in PubChem BioAssay by National Center for Advancing Translational Sciences (NCATS).
